In all, about 310,000 compounds went through this assay and about 14,000 (4.5%) showed an effect of 50% or more. Effects have a minus sign here. This excerpt belongs to a sample that is enriched for strong results.
Biological target: human ether-à-go-go-related gene (hERG) potassium channel (human, UniProt Q12809)
Assay: primary screen, population patch clamp on CHO cells stably expressing hERG; higher = less effect of the substance
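Note: peak tail current of the secondary pulse compared with the same well before compound.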

Sequence of human ether-à-go-go-related gene (hERG) potassium channel (Q12809 whole entry, looked up): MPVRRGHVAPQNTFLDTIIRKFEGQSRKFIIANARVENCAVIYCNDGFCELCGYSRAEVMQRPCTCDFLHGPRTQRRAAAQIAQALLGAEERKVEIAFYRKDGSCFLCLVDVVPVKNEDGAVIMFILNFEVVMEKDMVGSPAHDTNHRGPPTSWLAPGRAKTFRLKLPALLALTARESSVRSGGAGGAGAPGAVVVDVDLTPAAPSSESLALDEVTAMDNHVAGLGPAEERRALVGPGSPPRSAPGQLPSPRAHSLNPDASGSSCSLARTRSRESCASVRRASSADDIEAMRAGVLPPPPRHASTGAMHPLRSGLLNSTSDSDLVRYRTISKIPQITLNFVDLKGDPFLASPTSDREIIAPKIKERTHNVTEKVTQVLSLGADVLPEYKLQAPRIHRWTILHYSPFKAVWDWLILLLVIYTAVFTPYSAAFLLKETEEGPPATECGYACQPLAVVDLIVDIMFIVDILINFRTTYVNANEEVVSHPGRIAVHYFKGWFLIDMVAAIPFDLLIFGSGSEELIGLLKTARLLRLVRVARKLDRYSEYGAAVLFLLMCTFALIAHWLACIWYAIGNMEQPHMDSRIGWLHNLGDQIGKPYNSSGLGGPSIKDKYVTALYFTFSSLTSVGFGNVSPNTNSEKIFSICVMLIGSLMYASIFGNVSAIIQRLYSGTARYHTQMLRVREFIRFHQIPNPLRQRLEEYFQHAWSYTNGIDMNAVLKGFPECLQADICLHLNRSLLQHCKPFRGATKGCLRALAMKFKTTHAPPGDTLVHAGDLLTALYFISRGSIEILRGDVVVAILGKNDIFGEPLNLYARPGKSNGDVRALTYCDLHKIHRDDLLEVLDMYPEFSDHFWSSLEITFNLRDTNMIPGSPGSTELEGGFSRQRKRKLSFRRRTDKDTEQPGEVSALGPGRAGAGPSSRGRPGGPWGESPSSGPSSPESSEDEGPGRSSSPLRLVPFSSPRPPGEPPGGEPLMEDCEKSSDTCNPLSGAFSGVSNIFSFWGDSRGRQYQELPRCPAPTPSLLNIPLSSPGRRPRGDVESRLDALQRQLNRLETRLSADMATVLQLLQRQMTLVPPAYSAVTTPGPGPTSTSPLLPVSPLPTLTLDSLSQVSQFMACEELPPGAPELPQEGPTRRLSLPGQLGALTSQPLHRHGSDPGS

Row | SMILES | hERG current change (%, negative = inhibition) at 10uM [%]
1 | CC1CCC(NC(=O)CSc2nnnn2C)CC1 (stereo not shown) | 6.96
2 | Cc1cccc(C)c1OCC(O)CN1CCN(c2ccccc2)CC1.Cl (stereo not shown) | -53.1
3 | CCN1CCN(S(=O)(=O)c2ccc(Cl)c(C(=O)N(C)Cc3ccc(Cl)cc3Cl)c2)CC1 | -9.34
4 | O=S(=O)(c1ccc(Nc2ccc3c(c2)OCO3)nc1)N1CCOCC1 | -13.2
5 | CC(=O)Nc1cccc(NC(=O)COc2ccc3c(c2)OCO3)c1 | 4.48
6 | COC(=O)/C(C#N)=C\c1c(OC)[nH]c2ccccc12 | 14
7 | NC(=O)CSc1nccn1Cc1ccc(Cl)cc1 | 19.1
8 | O=C(NCCN1CCOCC1)c1cc(-c2ccc(Cl)s2)nc2ccccc12 | -5.22
9 | COc1ccc(OC)c(/C=N/NC(=O)c2ccc[n+](CC(=O)c3ccccc3)c2)c1 | 15.3
10 | CCN(CC(=O)NCc1ccc(Cl)cc1)C(=O)Cc1ccccc1[N+](=O)[O-] | -63.4
11 | Oc1ccccc1-c1nc(NCCN2CCOCC2)c2ccccc2n1 | -26.2
12 | COCc1cc(CN2CCCC(C(=O)c3cccc(C(F)(F)F)c3)C2)ccc1OC (stereo not shown) | -63.1
13 | CCOC(=O)NC(c1ccc(C(C)C)cc1)C(Cl)(Cl)Cl (stereo not shown) | 1.44
14 | COc1ccc(NC(=O)c2cccc(N3C(=O)C4C5C=CC(C5)C4C3=O)c2)cc1Cl (stereo not shown) | 2.2
15 | CC(=O)N(CCc1cccc(C)c1)Cc1cc2ccc(C)cc2[nH]c1=O | -19.7
16 | CCCc1cnc(N2CCN(C(=O)c3c(-c4ccccc4)noc3C)CC2)nc1 | -24.5
17 | N=c1c(S(=O)(=O)c2ccccc2)cc2c(=O)n3ccccc3nc2n1C1CCCC1 | 1.62
18 | COCCn1c(C)cc(/C=N/NC(=O)c2cc3ccccc3cc2O)c1C | 10.3
19 | CCN(CC)S(=O)(=O)c1cccc(NC(=O)c2ccc(C#N)cc2)c1 | -35
20 | COc1ccc(CCN(C)CC(O)COc2c(C)ccc(C)c2C)cc1OC (stereo not shown) | -76
21 | NS(=O)(=O)c1ccc(CCNC(=O)COC(=O)CCSc2ccc(Cl)cc2)cc1 | -18.5
22 | CC1(C)Oc2ccc3ccc(=O)oc3c2C(/C=N/O)C1=O (stereo not shown) | 3.87

Row | SMILES | hERG current change (%, negative = inhibition) at 10uM [%]
23 | Cc1cc(C)c(NC(=O)CSc2nnc(-c3ccco3)n2N)c(C)c1 | -14.9
24 | CCOC(=O)C1CCCN(C(=O)c2cc3c(-c4cccc(OC)c4)nn(C)c3s2)C1 (stereo not shown) | -60.7
25 | Cc1nn(C)c(C(=O)N2CCc3ccccc32)c1Cl | 2.37
26 | CN(c1ccc(OCC(=O)OCC(=O)Nc2c(F)c(F)c(F)c(F)c2F)cc1)S(=O)(=O)c1ccc(F)cc1 | 8.61
27 | CC(=O)OCc1cc2cccc(C)c2[nH]c1=O | -9.76
28 | CCN(Cc1ccccc1)S(=O)(=O)c1cc(C(=O)OC)n(C)c1 | -32.9
29 | C=CCNCCCCOc1c(Cl)cc(C)cc1Br.O=C(O)C(=O)O | -31.7
30 | COCc1ccc(CN2CCCC(CO)(Cc3cccc(Cl)c3)C2)o1 (stereo not shown) | -46.1
31 | CC(C)NC1=C(Cl)C(=O)c2ccccc2C1=O | 4.34
32 | O=C(CNS(=O)(=O)/C=C/c1ccccc1)OC1CCOC1=O (stereo not shown) | 15.9
33 | COc1cccc(NC(=O)CCc2nnc3ccc(N4CCN(c5cccc(OC)c5)CC4)nn23)c1 | 13.6
34 | CCN1CCN(Cc2cc(=O)oc3cc4c(cc23)CCC4)CC1 | -29.7
35 | O=C(c1ccc(F)cc1)C1CCN(C(=O)c2ccc(F)cc2)CC1 | -22.7
36 | Cc1cc2nc(-c3cccc(NC(=O)c4ccc(Br)o4)c3C)oc2cc1C | 5.67
37 | Cc1cc(=O)n2c3ccccc3n(CC(O)CN3CCN(Cc4ccccc4)CC3)c2c1C#N (stereo not shown) | -62.8
38 | CCN1C(=O)/C(=C\N2CCN(c3ccc(F)cc3)CC2)SC1=S | 15.5
39 | Cl.O=C(OCC1CCCN2CCCCC12)c1ccc2c(c1)OCO2 (stereo not shown) | -22.8
40 | C=CCn1c(=N)c(C(=O)NCCCOC)cc2c(=O)n3ccccc3nc21 | -60.1
41 | CC(C)CN(Cc1cc2ccccc2[nH]c1=O)C(=O)c1cccnc1 | -1.54
42 | Cl.Clc1ccc(OCc2nnc(SCCN3CCCCC3)n2Cc2ccco2)cc1 | -75.9
43 | Cc1ccc(N2CC(NC(=O)N3CCN(C(=O)c4ccco4)CC3)CC2=O)cc1 (stereo not shown) | -52.6
